Screening data: PubChem BioAssay, National Center for Advancing Translational Sciences (NCATS)
This is a sample that favours compounds with a hit; in the whole collection about 9% have one here.
PLK1 PBD block = inhibitors of human PLK1 polo-box domain binding. P53350. Plk1 PBD binding of FITC phosphopeptide, fluorescence polarization. Potency, µM, without a hit: max response, negative = inhibition, usual class: inhibitors. hit rate 2.8% among 360,000. AID 720504; further: series mostly up to about 57 µM; on the % scale 0 is the no-effect control and ±100 the full control effect; nearly all actives have a fitted effect of over 65% in size
G9a inh = G9a (human) methyltransferase inhibition. hit rate 8.8% among 350,000. AID 504332. G9a H3K9 monomethylation, AlphaScreen, 2 h. Q96KQ7. Potency, µM (highest dose often 102 µM), inactives show top-dose activity, negative = inhibition, actives largely listed as inhibitors; further: on the % scale 0 is the no-effect control and ±100 the full control effect; nearly all actives have a fitted effect of over 75% in size
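G9a (20 nM) was preincubated 15 min with compound, then reacted 2 h at room temperature with 500 nM biotin-H3K9 peptide and 20 µM SAM. Monomethyl-H3K9 detected by AlphaScreen using anti-H3K9me1 antibody.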
BAZ2B inh = BAZ2B (human) inhibition; Q9UIF8; AlphaScreen BAZ2B-H3K14Ac peptide displacement; Potency, µM (doses to about 114 µM), inactives show at the highest dose activity change, negative = inhibition, actives largely listed as inhibitors; hit rate 4.4% among 360,000; further: on the % scale 0 is the no-effect control and ±100 the full control effect; nearly all actives have a fitted effect of over 60% in size
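BAZ2B (50 nM) with biotin-H3(5-23)K14Ac peptide (50 nM) in PBS pH 7.4, 0.01% Tween-20, preformed 30 min, then compound 30 min at room temperature; top concentration 110uM. AlphaScreen streptavidin donor/nickel chelate acceptor beads (10 ug/mL final), 20 min dark, signal read.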
HP1b binding inh = inhibitors of HP1-beta chromodomain binding to methylated histone tails; P83916; AlphaScreen HP1-beta / biotin-H3K9me3 peptide binding; Potency, µM (series often up to 114 µM), inactives show top-dose activity change, negative = inhibition, usual class: inhibitors; hit rate 0.56% among 390,000; AID 540317; further: nearly all actives have a fitted effect of over 70% in size
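Compound inhibition of the preformed complex between 50 nM HP1-beta and 50 nM biotinylated H3K9me3 peptide was read by AlphaScreen. Buffer was PBS pH 7.4 with 0.01% Tween-20. Incubations ran 30 min at room temperature, with 10 ug/mL donor/acceptor beads.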
12-LOX inh = inhibitors of human 12S-lipoxygenase ALOX12. purified 12hLO, xylenol orange hydroperoxide absorbance. P18054. hit rate 1.1% among 580,000. Potency, µM (doses to about 108 µM), for inactives: at the top dose activity change, negative = inhibition, hits mostly inhibitors; further: on the % scale 0 is the no-effect control and ±100 the full control effect
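Purified human 12hLO at 150 nM in 25 mM Hepes, 0.01% Triton X-100, pH 7.0, preincubated 15 min at room temperature with compound. Reaction started with 40 uM arachidonic acid, 30 min at room temperature. Hydroperoxide measured by Fe-xylenol orange, 573/405 nm absorbance ratio.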
JMJD2A Tudor = JMJD2A Tudor domain (human) inhibition; O75164; AlphaScreen JMJD2A-Tudor / H3K4me3 peptide binding; Potency, µM (titrated, usually from 114 µM), inactives show at the highest dose activity change, negative = inhibition, hits mostly inhibitors; hit rate 4.4% among 390,000; further: on the % scale 0 is the no-effect control and ±100 the full control effect; nearly all actives have a fitted effect of over 50% in size
* hit, by the source's call; ? = inconclusive; nt = no result shown; ! = not confirmed by another sample; [ ] = remark or other dose. The call rests on the fitted dose curve; in most records, active means well fitted curve in the direction sought with a large enough effect; inconclusive means small, poorly fitted or top-dose-only effect, or another doubt; inactive means no such curve, though single readings can be large; an effect the other way counts as inactive or inconclusive. Potency means the concentration at half of the fitted maximal effect.

SMILES	PLK1 PBD block	G9a inh	BAZ2B inh	HP1b binding inh	12-LOX inh	JMJD2A Tudor
Cc1cc(NC(=O)c2cc(-c3cccc(Cl)c3)on2)n(-c2ccccc2)n1	nt	-21.7%[59 µM]	3.7%	36.3%	?	-24.2%
Cc1nn(C)c(C)c1S(=O)(=O)N1CCCC(C(=O)NCCc2ccc(Cl)cc2)C1 (configuration not stated)	0.6%	9.6%[59 µM]	9.5%	59.4%	-9.1%	-11.7%
CCC(C)NC(=O)/C(=C/c1ccco1)c1ccccc1 (configuration not stated)	-6.1%	-48.8%[12.7 µM]	-36.9%	28.0%	-68.5%	-6.0%
CC1(C)C2CC=C(/C=N/NC(=S)Nc3ccc(SC(F)F)cc3)C1C2 (configuration not stated)	nt	nt	nt	nt	31.6µM*	nt
COCCCNC(=O)c1cc(S(=O)(=O)N2CCOCC2)ccc1SCc1cccc(OC)c1OC	-13.2%	31.6µM*	5.0%	15.8%	-5.0%	-3.4%
NC(CSCC(=O)O)C(=O)O (configuration not stated)	nt	-25.3%[59 µM]	nt	nt	8.7%	nt
COC(=O)c1ccc(N=Cc2c(C(F)(F)F)[nH][nH]c2=O)cc1	-3.4%	-14.3%	-22.1%	22.4%	-6.6%	-6.0%
CN1c2ccccc2C(C)(C)C12C=Nc1c(ccc3ccccc13)O2 (configuration not stated)	-5.0%	nt	50.1µM*	-0.2%	?	?
COCCCNC(=S)N1CCN(c2nc(C)nc3sc4c(c23)CCCC4)CC1	0.4%	nt	-36.4%	11.4%	13.4%	-21.6%
CCc1nc(SCC(=O)N2CCCC2)c2ccccc2n1	-4.2%	9.7%[12.7 µM]	1.1%	9.1%	-21.0%	-3.4%
CCOc1cc(Br)cc(C(c2c(C(=O)O)[nH]c3ccccc23)c2c(C(=O)O)[nH]c3ccccc23)c1O	15µM*	19.9%[0.501 µM]	-33.4%	25.8%	5.62µM*	-24.3%
O=C1CC(c2ccccc2)N(C(=O)CNC(=O)c2ccco2)CCCCCCN1 (configuration not stated)	nt	nt	nt	nt	63.6%	nt
O=C(NC(=S)Nc1ccccc1N1CCOCC1)c1sc2ccccc2c1Cl	-5.6%	?	-6.6%	-7.2%	-1.5%	-28.9%
COc1ccc(OCC(O)CN2CCCC2)cc1 (configuration not stated)	-8.6%	nt	?	-22.3%	-20.9%	79.4µM*
O=S1(=O)CCN2C(c3ccc(Cl)cc3)=CSC2=N1	nt	nt	nt	nt	13.2%	nt
C/C(N)=C(/C#N)C(=O)CSc1nnc(Nc2cccc(C)c2)s1	-9.2%	?	?	-4.8%	-13.0%	79.4µM*!
Clc1ccc(C2=Nn3c(Cn4nnc5ccccc54)nnc3SC2)cc1	8.44µM*	nt	?	?	?	79.4µM*
COc1ccc(-c2[nH]c(-c3ccc(F)cc3)nc2SCC(=O)Nc2nccs2)cc1	nt	nt	nt	nt	-8.6%	nt
CC(C)NC(=O)C1CCc2nnc(C3CCN(S(=O)(=O)c4ccccc4)CC3)n21 (configuration not stated)	nt	nt	nt	nt	1.7%[6.33 µM]	nt
CCCC(C)NC(=O)C(NC(=O)c1ccc(C(C)(C)C)cc1)C(C)C (configuration not stated)	nt	nt	nt	nt	8.5%	nt
COc1ccc(NC(=O)CN(C)C(=O)c2ccc(-c3ccccc3Cl)o2)cc1	-3.2%	39.8µM*	-30.4%	14.8%	-23.4%	-18.0%
COC(=O)c1ccc(COC(=O)CNS(=O)(=O)c2ccccc2)cc1	4.2%	1.5%	1.8%	23.7%	?	-7.2%
C=CCN=C1NN=C(c2cc(C)n(CCOC)c2C)CS1	-0.5%	-4.5%[59 µM]	?	37.4%	?	-5.0%
CC(CN1CCCCC1)OC(=O)c1cccc(F)c1 (configuration not stated)	-2.8%	nt	8.9%[57.1 µM]	29.5%	56.2µM*	-9.6%
Cc1ccc(NC(=O)c2sccc2SCc2cccc(C(F)(F)F)c2)cc1	-10.5%	25.1µM*	52.3%	143.9%	?	52.2%
Oc1cccc(/C=N/NC(=S)NCCN2CCOCC2)c1O	-2.7%	3.3%[12.7 µM]	8.91µM*	31.5%	-12.3%	22.4µM*
Cc1cc(Cl)ccc1NC(=O)CSc1nc2c(c(=O)[nH]1)CCC2	nt	?	1.0%	6.0%	-15.6%	-12.3%
COc1cc2nc(C3CCC3)n(NC(=O)C(OC(C)=O)c3ccccc3)c(=O)c2cc1OC (configuration not stated)	-5.4%	-8.2%[59 µM]	nt	21.1%	2.4%	-9.2%
COc1cccc(OC)c1NC(=O)c1nc2c(nnn2Cc2ccccc2Cl)c(=O)[nH]1	-0.5%	9.3%	1.3%	37.4%	1.5%	-4.4%
